# Measured values from ChEMBL document CHEMBL1157539, “Thousands of chemical starting points for antimalarial lead identification” (Nature, 2010).
# What was measured:
# Assay type in all cases: functional
# Plasmodium falciparum [1] = experiment: GSK_TCMDC: Inhibition of Plasmodium falciparum 3D7 in whole red blood cells, using parasite LDH activity as an index of growth. Test compounds present at 2uM
# Plasmodium falciparum [2] = experiment: GSK_TCMDC: Inhibition of Plasmodium falciparum Dd2 in whole red blood cells, using parasite LDH activity as an index of growth. Test compounds present at 2uM
# HepG2 = experiment: GSK_TCMDC: Percent inhibition of human HepG2 cell line. Test compounds present at 10uM.
SMILES,Inhibition (Plasmodium falciparum [1]) [%],Inhibition (Plasmodium falciparum [2]) [%],Inhibition (HepG2) [%]
CCCCNC(=O)[C@H](CC1CCCCC1)NC(=O)c1ccc(O)c(-c2ccc(OC)cc2)c1,89,12,0
CCn1cnc2c(N3CCCCS3(=O)=O)cc(C(=O)N[C@@H](Cc3ccccc3)[C@H](O)CNC3CCOCC3)cc21,99,87,7
c1ccc(COc2ccc(C3CCCCC3)cc2)nc1,99,1,0
CC(CN(C)C)C(=O)Nc1ccc(-c2ccc(-c3nc4cc(F)ccc4[nH]3)cc2)cc1 (stereo not drawn),100,95,14
CCc1ccc(CN2CCC(CNC(=O)c3cc(-c4ccccc4Cl)cs3)C2)cc1.O=C(O)C(F)(F)F (stereo not drawn),98,0,14
CCc1ccccc1-c1csc(C(=O)NCC2CCN(Cc3ccc(C(C)(C)C)cc3)C2)c1.O=C(O)C(F)(F)F (stereo not drawn),90,15,25
COc1cc(Cc2cnc(N)nc2N)c2ccsc2c1OC.Cl,92,4,5
CC(=O)Nc1ccc(C#Cc2ccc(-c3c(C)[nH]c(C)c(Cl)c3=O)cc2)cc1,90,78,0
Cc1cccc(NC(c2cccs2)c2c(NC(=O)c3ccccc3)sc(C)c2C)n1 (stereo not drawn),88,80,0
COc1ccc(NC(=O)Nc2ccc(-c3ccc(-c4nc5ccccc5[nH]4)cc3)cc2)cc1,100,27,22
FC(F)(F)c1ccc2[nH]ccc(=NN=Cc3cccnc3)c2c1,100,40,0
O=C(Nc1ccc(Cl)cc1)Nc1ccc(OCC(O)CN2CCCCC2)cc1 (stereo not drawn),83,13,18
CN(C)CCc1coc2ccc(C(=O)Nc3ccc(-c4ccc(O)cc4)cc3)cc12,100,40,28
O=C(/C=C/c1ccc(Cl)c(Cl)c1)NCCCCCN1CCC(C(=O)Nc2ccc(Cl)c(Cl)c2)CC1,98,0,73
N#Cc1cc([N+](=O)[O-])ccc1-n1nc(-c2cccc(Cl)c2)n(Cc2ccco2)c1=S,100,100,12
Br.Cc1cc(C)c(CON2C(=N)N=C(N)NC2(C)C)cc1C,92,93,65
CCN(CC)c1ccc(-c2nc3cc(Cl)cnc3[nH]2)cc1,85,85,16
CCCc1cc(C(=O)N[C@@H](Cc2ccccc2)[C@H](O)CNC(C)(C)c2cccc(OC)c2)c(F)c(N2CCCC2=O)c1.O=CO,98,98,7
CCCc1ccc(S(=O)(=O)NC2CCN(C(=O)Nc3ccc(I)cc3)CC2)cc1,97,0,8
C=CCc1cc(Cc2cnc(N)nc2N)cc(CCC)c1O,90,2,54
CCOC(=O)C(CO)NC(=O)c1ccc([N+](=O)[O-])o1 (stereo not drawn),96,2,0

SMILES,Inhibition (Plasmodium falciparum [1]) [%],Inhibition (Plasmodium falciparum [2]) [%],Inhibition (HepG2) [%]
CCCCSc1c(CNCCCCCCNCc2ccc3ccccc3c2SCCCC)ccc2ccccc12.CS(=O)(=O)O,93,62,99
N#Cc1cccc(NC(=O)Nc2ccc(-c3ccc(-c4nc5cc(C(F)(F)F)ccc5[nH]4)cc3)cc2)c1,100,100,51
CCN(CC)CCN(Cc1ccc(-c2ccc(C(F)(F)F)cc2)cc1)C(=O)Cn1c(CCc2cc(F)cc(F)c2)nc(=O)c2ccccc21.O=C(O)C(O)C(O)C(=O)O,91,80,30
O=C(Nc1ccc(-c2cccc(-c3nc4cc(F)ccc4[nH]3)c2)cc1)c1ccncc1,96,18,58
FC(F)(F)c1ccc2[nH]ccc(=NN=CC=Cc3ccccc3)c2c1,82,9,0
Cc1cc(NCCCN2CCCC2=O)n2c(nc3ccccc32)c1C#N,93,48,4
Cc1cc(O)c(CN(C)Cc2ccc3c(c2)OCO3)cc1C(C)C,98,74,9
COc1ccc(NC(=O)[C@H](CC(C)C)Nc2ccnc(Nc3ccccc3)n2)cc1.O=C(O)C(F)(F)F,92,32,0
O=C(Nc1ccc(Cl)cc1)c1ccc(CN2CCCN(CC3CCCCC3)CC2)cc1.O=C(O)C(F)(F)F,92,42,48
Nc1nc(N)c2c(ccc3c2ccn3Cc2ccc(F)cc2)n1,97,96,66
COc1cc2c(cc1C(F)(F)F)N(C(=O)Nc1cc(OC(F)(F)F)cc(-c3cccnc3)c1)CC2,100,49,55
CC(C)CCNc1nc(NCCc2ccccc2)c2cc(O)ccc2n1,100,97,6
OCCOCCNCc1cccc(C#Cc2cc3ncnc(Nc4ccc(OCc5cccc(F)c5)c(Cl)c4)c3s2)n1,96,46,35
Cl.O=S(=O)(Nc1cc2c(cc1O)CCNCC2)c1ccc(-c2ccc(Cl)cc2)cc1,99,0,10
CC(C)(C)NS(=O)(=O)c1cc(C(=O)N2CCC(CCN3CCC(O)(c4cccc(C(F)(F)F)c4)CC3)(c3cccc(F)c3)CC2)c(Cl)cc1F,88,55,15
O=C(O)C(F)(F)F.O=[N+]([O-])c1cccc(CNC2CCN(Cc3ccc4ccccc4c3)CC2)c1,100,22,12
Cc1cc2c(cc1C(F)(F)F)N(C(=O)Nc1cc(C(=O)NCCN(C)C)cc(C(F)(F)F)c1)CC2,100,50,19
CC(C)(C)N1CCC(N(Cc2ccc(-c3ccc(C(F)(F)F)cc3)cc2)C(=O)Cn2c(CCc3cccc(F)c3F)cc(=O)c3ccccc32)CC1.O=C(O)C(O)C(O)C(=O)O,100,97,100
O=C(Nc1cccc(F)c1)N1CCC(NS(=O)(=O)c2ccc(Br)cc2)CC1,93,23,4
Cc1cccc2nc(-c3cccc(-c4ccc(NC(=O)C5CCCO5)cc4)c3)[nH]c12 (stereo not drawn),91,13,10
Cl.NC(=O)N1CCN(Cc2ccc(Br)cc2)CC1,96,0,83

SMILES,Inhibition (Plasmodium falciparum [1]) [%],Inhibition (Plasmodium falciparum [2]) [%],Inhibition (HepG2) [%]
CC(C)(C)c1ccc(NC(=O)c2ccc(CN3CCCN(Cc4ccsc4)CC3)cc2)cc1.O=C(O)C(F)(F)F,96,0,50
O=c1cc(NCCCNCc2cccc(C(F)(F)F)c2Cl)[nH]c2ccccc12,94,24,0
CCc1ccc(NC(=O)N(CCCN2CCN(C)CC2)Cc2csc(-c3ccc(CNCc4ccccc4)cc3)n2)cc1.O=C(O)C(F)(F)F,99,80,17
CC(C)N1CCC(N(Cc2ccc(-c3ccc(C(F)(F)F)cc3)cc2)C(=O)CCCn2c(CCc3cccc(F)c3F)nc(=O)c3ccccc32)CC1.O=C(O)C(O)C(O)C(=O)O,89,60,45
Cc1cccc2nc(-c3ccc(-c4cccc(CNCCN5CCNCC5)c4)cc3)[nH]c12.O=C(O)C(F)(F)F,85,2,9
COc1ccc(Nc2nc(C)cc(NC3CCCC3)n2)cc1,98,59,34
CCOc1ccccc1CCNC(C)Cc1ccc(C(=O)Nc2ccc(CC(C)NCCc3cccc(Cl)c3)cc2)cc1 (stereo not drawn),97,59,100
c1cncc(Oc2ccc(Nc3ccnc4cc(-c5cccc(CN6CCOCC6)c5)ccc34)cc2)c1,100,100,14
COc1cc2c(OC)cccc2cc1CNCCCCCCNCc1cc2cccc(OC)c2cc1OC.CS(=O)(=O)O,95,7,59
CCc1nnc2sc(-c3cccc(NC(=O)c4ccc(OC)c(Cl)c4)c3)nn12,92,55,3
COc1ccc(N2CCN(CCCCNCc3ccc(NC(=O)c4cc(Cl)cc(Cl)c4)cc3)CC2)c(OC)c1,100,99,39
COc1ccc2nccc([C@@H](O)CN3CCC(NCc4cc5ccccc5[nH]4)CC3)c2n1.O=C(O)C(=O)O,100,55,17
CN1Cc2cc(NC(=O)/C=C/c3ccccc3Cl)ccc2C(C)(C)C1.Cl,99,96,12
Fc1ccc(NC(=S)NCCc2ccccc2)cc1,99,0,0
CN(CCCCN)Cc1ccc(-c2ccc(Cl)cc2)cc1,97,20,96
CC(Cc1ccc(OCCN2CCN(c3cccc(C(F)(F)F)c3)CC2)cc1)NCC(O)c1cccc(C(F)(F)F)c1.Cl (stereo not drawn),97,91,11
COc1cccc(NC(=O)Cn2c(C)c(C#N)c3ccccc32)c1,100,100,16
CCCCC(N)COc1cccc2c(-c3ccncc3)c(-c3cccc(NC(=O)Nc4ccccc4)c3)nn12 (stereo not drawn),100,82,13
COc1cc2c(cc1O)[C@@H]1[C@H](O)[C@@H](O)C=C3CCN(C2)[C@H]31 [PSEUDOLYCORINE],90,31,18
